Assay [1] can be described thus: yeast TOR pathway RPL19A-GFP modulators, primary screen, cell-based, S. cerevisiae, multiplex flow cytometry (AID 1862; in the data active = percent of DMSO control GFP below about 86%;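 note: lower values mimic rapamycin by blocking the RPL19A rise seen in DMSO cells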). Particulars: S. cerevisiae RPL19A-GFP strain, flow cytometry fluorescence, 3 h; at 10 µM; stronger effect = lower value. On the technique in general: Flow cytometry measures light scatter and fluorescence of single cells or particles in a stream.
The nature of assay [2]: modulators of MEP2-GFP levels in yeast, primary screen, S. cerevisiae, multiplex flow cytometry (AID 1867;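 active = GFP response, as percent of the DMSO control, above the screen-wide mean plus 3 SD, about 139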;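 note: median GFP channel fluorescence of barcode-gated MEP2-GFP cells measured by flow cytometry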). Particulars: S. cerevisiae MEP2-GFP strain, 3 h, at 10 µM, stronger effect = higher value, 100% means same as DMSO wells.
The nature of assay [3]: modulators of CIT2-GFP expression in yeast, primary screen, S. cerevisiae, GFP fusion, multiplex flow cytometry (AID 1870;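 active = percent response above a set limit, the screen-wide mean plus 3 SD, cut at about 130% in these data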;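 note: barcoded CIT2-GFP strain pooled with four other GFP strains with rapamycin as positive control; median GFP fluorescence per well over plate mean of DMSO wells so 100% = DMSO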). Particulars: 3 h, at 10 µM, stronger effect = higher value.
Assay [4] in a line: modulators of LAP4-GFP expression in yeast, primary screen, S. cerevisiae, multiplex flow cytometry (AID 1873;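 active = GFP signal, as percent of the solvent control, above the screen mean plus 3 SD, about 149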). Particulars: 3 h, at 10 µM, stronger effect = higher value.
Assay [5] in a line: modulators of AGP1-GFP expression in yeast TOR pathway, primary screen, cell-based, multiplex flow cytometry, S. cerevisiae (AID 1887;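 active = GFP signal above the screen-wide mean plus 3 SD, that is over about 124.5% of the solvent control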;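 note: AGP1-GFP fusion strain of S. cerevisiae within a five-strain barcoded multiplex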). Particulars: 3 h, at 10 µM, stronger effect = higher value.
Assay [6] in a line: inhibitors of CD8+ T cell-vesicle binding, pilot screen, LFA-1/ICAM-1 modulator project, MLPCN validation set, flow cytometry (AID 2523;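 active = response below a set limit, under 55% cells CD8-positive and vesicle-bound, and CD8 cells' 90th-percentile brightness under 279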;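 for vesicle binding response: mean PE anti-B7-1 fluorescence of CD8+ cells relative to row control; 100% = QL9-loaded vesicles with DMSO vehicle in the same plate row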). Particulars: 2C mouse CD8+ T cells, at 7 µM, stronger effect = lower value; double positive events: measured here: CD8+/vesicle+ event percentage.
The target in assay [7] is Integrin beta-1 (Homo sapiens) + Integrin alpha-4 (Homo sapiens) (UniProt P13612+P05556). The assay can be described thus: inhibition of HUTS-21 binding to VLA-4, pilot screen, VLA-4 allosteric modulator project, U937 cells, HUTS-21 mAb, flow cytometry, validation set (AID 2674;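 active = inhibition above 50%, about 3 SD of the validation set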;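 note: antibody binding induced by the VLA-4 ligand LDV present at three times its Kd; 0% = LDV ligand with antibody and no compound and 100% = antibody without LDV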). Particulars: HUTS-21 LIBS mAb binding, at 6.7 µM, stronger effect = higher value, binding induced by LDV ligand.

A short description of assay [8]: superoxide lowering in aged yeast cells, pilot screen, validation compound set (AID 2706;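 active = superoxide response below 65% of plate, a cut near 3 SD across the whole screen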;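 note: yeast exposed to compound for one week at 30 degrees C before staining; 100% = mean of all compound wells on the same plate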). Particulars: S. cerevisiae aging, superoxide DHE fluorescence; at 10 µM; stronger effect = lower value.
The target of assay [9] is Beta-adrenergic receptor kinase 1 (Homo sapiens) (UniProt P25098). The assay can be described thus: GRK2 binders displacing RNA aptamer, biochemical, validation, human GRK2, bead flow cytometry (AID 488806). Particulars: bead-bound GRK2, FAM-aptamer displacement, at 10 µM, stronger effect = higher value.
Assay [10] concerns the target Beta-2 adrenergic receptor (Homo sapiens) (UniProt P07550). The experiment in a line: beta2AR agonists driving receptor internalization, pilot screen, cell-based, FAP fluorogen, flow cytometry, validation set (AID 504459;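 active = percent response above 42, roughly 3 SD of non-fluorescent test compounds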;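 note: agonist-driven loss of surface beta2AR via internalization measured by FAP dye flow cytometry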). Particulars: Am2.2-beta2AR cells, FAP surface receptor flow cytometry; at 10 µM; stronger effect = higher value.
Assay [11] has as its target AP-2 complex subunit beta (Homo sapiens) (UniProt P63010). The experiment in a line: inhibitors of arrestin peptide binding to AP2, pilot screen, biochemical, validation set, GST-AP2 beads, flow cytometry (AID 504541;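 active = inhibition above 54%, about 3 SD of non-fluorescent compounds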;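 note: AP2 carries R879A mutation and is captured from E. coli lysate; bead-bound FITC arrestin peptide fluorescence measuring arrestin peptide binding to AP2; 0% = DMSO wells and 100% = excess unlabeled arrestin peptide control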). Particulars: FITC arrestin peptide, at 10 µM, stronger effect = higher value, AP2 beta2 appendage fragment, R879A mutant.
The nature of assay [12]: yeast V-ATPase proton transport modulators, S. cerevisiae, pHLuorin, HTS validation (AID 504600; in the data active = response above about 15%;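 note: plate controls were DMSO for no effect and reference compound for full effect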). Particulars: S. cerevisiae pHLuorin cytosolic pH, at 10 µM, stronger effect = higher value.
In assay [13] the test system is anti-desmoglein-3 scFv antibody binding to human DSG3. The assay can be described thus: inhibitors of anti-DSG3 scFv binding to DSG3, pilot screen, biochemical, validation compound set, bead-based, flow cytometry (AID 588368;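 active = binding below the plate cutoff, the plate median minus 3 SD, with a reading above zero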;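 note: signal is the median channel fluorescence of bead-bound GFP antibody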). Particulars: Protein G beads, DSG3-Fc, scFv-GFP binding, at 10 µM, stronger effect = lower value.
A short description of assay [14]: inhibitors of fungal efflux pumps CDR1, CDR2, MDR1, pilot screen, validation compound set, multiplex, phenotypic (AID 588506;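 active = efflux inhibition above 0.42, the validation set average plus 4 SD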;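 note: Nile Red retained in cells so higher fluorescence means more efflux inhibition; 0 = negative control wells and 1 = enniatin B 25 µM full block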). Particulars: S. cerevisiae pump-expressing triplex, Nile Red efflux flow cytometry; at 10 µM; stronger effect = higher value; the pumps come from Candida albicans.
Assay [15] deals with ATP-binding cassette sub-family B member 6 (Homo sapiens) (UniProt Q9NP58). The experiment in a line: ABCB6 transporter inhibitors, pilot screen, K562-ABCB6 cells, flow cytometry, validation set (AID 588550;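 active = inhibition above the screen-wide mean plus 3 SD, about 51%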;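 note: 0% = DMSO wells and 100% = benzethonium chloride 70 µM positive control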). Particulars: K562-ABCB6 porphyrin accumulation, 1 h, at 10 µM, stronger effect = higher value.
Assay [16] can be described thus: promoters of myeloid differentiation in arrested cells, primary screen, cell-based, GFP/MAC1 double positive, flow cytometry, validation set (AID 588685;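 active = differentiation response of at least 50%, scaled between solvent and reference control, from cells with both markers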;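 note: compound exposure lasts four days before antibody staining and flow analysis; 0% = DMSO wells and 100% = 5 µM fulvestrant positive control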). Particulars: ER-HoxA9 marrow cells, stronger effect = higher value, normalized: vehicle 0, fulvestrant 100.

SMILES strings stand for the structures. Results filed as inconclusive are left out. Activity calls are given as the source filed them.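 Rule for the calls, unless noted: active = aptamer binding inhibition above 30%, about 3 SD of noise from non-fluorescent compounds; inactive = inhibition at or below 30%.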

Chain of Beta-adrenergic receptor kinase 1 (Homo sapiens) (P25098 whole entry, looked up): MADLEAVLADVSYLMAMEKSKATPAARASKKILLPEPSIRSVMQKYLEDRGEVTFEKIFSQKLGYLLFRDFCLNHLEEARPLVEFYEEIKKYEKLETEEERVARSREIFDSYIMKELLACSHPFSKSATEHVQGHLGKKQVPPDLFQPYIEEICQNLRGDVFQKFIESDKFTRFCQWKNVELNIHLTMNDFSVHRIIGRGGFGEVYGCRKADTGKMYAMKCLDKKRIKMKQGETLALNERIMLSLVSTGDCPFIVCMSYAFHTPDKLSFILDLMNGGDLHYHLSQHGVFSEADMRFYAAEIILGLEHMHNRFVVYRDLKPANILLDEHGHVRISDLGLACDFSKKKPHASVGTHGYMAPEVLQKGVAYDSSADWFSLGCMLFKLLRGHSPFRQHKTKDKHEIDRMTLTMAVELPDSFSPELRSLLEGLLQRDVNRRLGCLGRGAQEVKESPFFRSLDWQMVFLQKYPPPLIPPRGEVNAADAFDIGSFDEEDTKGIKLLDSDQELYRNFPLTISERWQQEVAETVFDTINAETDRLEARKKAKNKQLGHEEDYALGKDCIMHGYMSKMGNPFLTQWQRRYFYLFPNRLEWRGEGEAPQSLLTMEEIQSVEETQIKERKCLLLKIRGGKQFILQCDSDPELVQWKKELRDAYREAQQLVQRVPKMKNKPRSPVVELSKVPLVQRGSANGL
Chain of Beta-2 adrenergic receptor (Homo sapiens) (P07550 whole entry, looked up): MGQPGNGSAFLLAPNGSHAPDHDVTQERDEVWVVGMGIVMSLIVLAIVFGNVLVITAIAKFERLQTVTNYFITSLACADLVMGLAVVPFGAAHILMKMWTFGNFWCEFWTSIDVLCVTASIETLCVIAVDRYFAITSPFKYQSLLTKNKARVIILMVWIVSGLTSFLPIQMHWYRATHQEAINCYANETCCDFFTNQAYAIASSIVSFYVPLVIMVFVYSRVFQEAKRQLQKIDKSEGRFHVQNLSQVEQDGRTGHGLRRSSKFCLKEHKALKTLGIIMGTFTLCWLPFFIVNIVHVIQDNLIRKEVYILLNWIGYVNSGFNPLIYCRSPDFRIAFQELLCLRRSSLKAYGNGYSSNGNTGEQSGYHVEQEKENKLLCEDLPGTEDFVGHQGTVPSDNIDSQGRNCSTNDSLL
Chain of ATP-binding cassette sub-family B member 6 (Homo sapiens) (Q9NP58 whole entry, looked up): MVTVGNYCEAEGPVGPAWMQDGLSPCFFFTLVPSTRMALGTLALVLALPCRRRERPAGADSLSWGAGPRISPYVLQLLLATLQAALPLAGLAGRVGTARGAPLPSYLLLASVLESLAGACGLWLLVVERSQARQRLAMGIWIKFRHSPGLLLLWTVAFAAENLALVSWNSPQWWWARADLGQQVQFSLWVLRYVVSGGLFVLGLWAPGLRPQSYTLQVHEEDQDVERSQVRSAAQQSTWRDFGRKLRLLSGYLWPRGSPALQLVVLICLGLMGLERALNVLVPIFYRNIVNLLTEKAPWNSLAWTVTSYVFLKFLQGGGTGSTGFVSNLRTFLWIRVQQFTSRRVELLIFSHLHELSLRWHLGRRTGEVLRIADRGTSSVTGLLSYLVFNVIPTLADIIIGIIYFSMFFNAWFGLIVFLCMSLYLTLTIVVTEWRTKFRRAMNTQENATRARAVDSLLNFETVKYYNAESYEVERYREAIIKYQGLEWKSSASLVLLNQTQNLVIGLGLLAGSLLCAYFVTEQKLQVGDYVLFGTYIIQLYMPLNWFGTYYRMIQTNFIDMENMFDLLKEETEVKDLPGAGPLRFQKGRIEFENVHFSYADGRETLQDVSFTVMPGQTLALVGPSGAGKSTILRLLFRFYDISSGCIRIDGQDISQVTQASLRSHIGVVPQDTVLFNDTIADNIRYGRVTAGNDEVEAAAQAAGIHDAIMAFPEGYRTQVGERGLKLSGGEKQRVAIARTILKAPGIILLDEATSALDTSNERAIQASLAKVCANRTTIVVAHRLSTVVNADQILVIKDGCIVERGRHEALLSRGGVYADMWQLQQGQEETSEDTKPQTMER
Chain of AP-2 complex subunit beta (Homo sapiens) (P63010 whole entry, looked up, the tested form may be a part, one chain of several): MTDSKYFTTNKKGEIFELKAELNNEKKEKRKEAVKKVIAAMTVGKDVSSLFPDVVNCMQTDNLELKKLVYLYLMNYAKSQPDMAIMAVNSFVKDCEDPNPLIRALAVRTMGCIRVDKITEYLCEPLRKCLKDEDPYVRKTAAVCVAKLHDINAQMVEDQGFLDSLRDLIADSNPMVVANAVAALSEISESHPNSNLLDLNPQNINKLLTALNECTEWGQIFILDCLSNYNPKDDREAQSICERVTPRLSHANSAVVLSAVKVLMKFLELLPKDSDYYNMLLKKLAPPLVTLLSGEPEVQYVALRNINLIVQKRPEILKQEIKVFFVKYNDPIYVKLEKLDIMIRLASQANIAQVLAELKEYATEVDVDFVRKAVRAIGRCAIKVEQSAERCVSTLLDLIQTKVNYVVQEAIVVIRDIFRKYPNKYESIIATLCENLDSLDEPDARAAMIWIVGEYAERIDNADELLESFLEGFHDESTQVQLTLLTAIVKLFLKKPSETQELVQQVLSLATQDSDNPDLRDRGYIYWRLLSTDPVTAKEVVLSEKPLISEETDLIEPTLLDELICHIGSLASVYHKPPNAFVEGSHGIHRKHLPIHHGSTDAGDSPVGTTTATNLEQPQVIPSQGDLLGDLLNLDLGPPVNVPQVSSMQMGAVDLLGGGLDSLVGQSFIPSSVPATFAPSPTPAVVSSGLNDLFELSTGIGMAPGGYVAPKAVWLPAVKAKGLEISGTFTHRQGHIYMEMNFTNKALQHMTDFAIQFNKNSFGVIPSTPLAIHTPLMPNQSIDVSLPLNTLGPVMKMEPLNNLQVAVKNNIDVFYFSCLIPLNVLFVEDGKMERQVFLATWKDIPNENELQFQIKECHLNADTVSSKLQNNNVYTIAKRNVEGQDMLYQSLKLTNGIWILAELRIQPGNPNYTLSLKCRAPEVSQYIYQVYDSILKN
Chain of Integrin beta-1 (Homo sapiens) + Integrin alpha-4 (Homo sapiens) (P05556 whole entry, looked up): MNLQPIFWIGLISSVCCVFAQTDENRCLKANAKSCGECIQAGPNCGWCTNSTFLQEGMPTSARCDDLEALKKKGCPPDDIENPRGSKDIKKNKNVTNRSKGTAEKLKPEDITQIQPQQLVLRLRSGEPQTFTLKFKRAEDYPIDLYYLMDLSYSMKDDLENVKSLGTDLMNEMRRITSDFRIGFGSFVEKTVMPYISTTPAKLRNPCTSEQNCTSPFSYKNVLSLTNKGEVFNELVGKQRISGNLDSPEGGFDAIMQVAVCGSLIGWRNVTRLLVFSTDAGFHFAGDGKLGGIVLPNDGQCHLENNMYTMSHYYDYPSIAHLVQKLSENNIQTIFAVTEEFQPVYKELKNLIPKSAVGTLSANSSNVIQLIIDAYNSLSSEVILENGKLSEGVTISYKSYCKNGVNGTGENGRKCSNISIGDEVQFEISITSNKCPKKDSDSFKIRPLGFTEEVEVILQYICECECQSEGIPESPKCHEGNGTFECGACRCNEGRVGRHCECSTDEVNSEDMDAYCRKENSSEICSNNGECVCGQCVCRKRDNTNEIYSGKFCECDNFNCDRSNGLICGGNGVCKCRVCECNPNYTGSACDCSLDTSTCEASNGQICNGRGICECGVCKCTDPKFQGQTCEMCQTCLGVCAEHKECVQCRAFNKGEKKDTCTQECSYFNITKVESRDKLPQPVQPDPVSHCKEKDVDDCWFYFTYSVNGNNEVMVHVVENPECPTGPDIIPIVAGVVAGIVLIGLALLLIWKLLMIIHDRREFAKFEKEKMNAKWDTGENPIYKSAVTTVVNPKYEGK
Chain of Integrin beta-1 (Homo sapiens) + Integrin alpha-4 (Homo sapiens) (P13612 whole entry, looked up): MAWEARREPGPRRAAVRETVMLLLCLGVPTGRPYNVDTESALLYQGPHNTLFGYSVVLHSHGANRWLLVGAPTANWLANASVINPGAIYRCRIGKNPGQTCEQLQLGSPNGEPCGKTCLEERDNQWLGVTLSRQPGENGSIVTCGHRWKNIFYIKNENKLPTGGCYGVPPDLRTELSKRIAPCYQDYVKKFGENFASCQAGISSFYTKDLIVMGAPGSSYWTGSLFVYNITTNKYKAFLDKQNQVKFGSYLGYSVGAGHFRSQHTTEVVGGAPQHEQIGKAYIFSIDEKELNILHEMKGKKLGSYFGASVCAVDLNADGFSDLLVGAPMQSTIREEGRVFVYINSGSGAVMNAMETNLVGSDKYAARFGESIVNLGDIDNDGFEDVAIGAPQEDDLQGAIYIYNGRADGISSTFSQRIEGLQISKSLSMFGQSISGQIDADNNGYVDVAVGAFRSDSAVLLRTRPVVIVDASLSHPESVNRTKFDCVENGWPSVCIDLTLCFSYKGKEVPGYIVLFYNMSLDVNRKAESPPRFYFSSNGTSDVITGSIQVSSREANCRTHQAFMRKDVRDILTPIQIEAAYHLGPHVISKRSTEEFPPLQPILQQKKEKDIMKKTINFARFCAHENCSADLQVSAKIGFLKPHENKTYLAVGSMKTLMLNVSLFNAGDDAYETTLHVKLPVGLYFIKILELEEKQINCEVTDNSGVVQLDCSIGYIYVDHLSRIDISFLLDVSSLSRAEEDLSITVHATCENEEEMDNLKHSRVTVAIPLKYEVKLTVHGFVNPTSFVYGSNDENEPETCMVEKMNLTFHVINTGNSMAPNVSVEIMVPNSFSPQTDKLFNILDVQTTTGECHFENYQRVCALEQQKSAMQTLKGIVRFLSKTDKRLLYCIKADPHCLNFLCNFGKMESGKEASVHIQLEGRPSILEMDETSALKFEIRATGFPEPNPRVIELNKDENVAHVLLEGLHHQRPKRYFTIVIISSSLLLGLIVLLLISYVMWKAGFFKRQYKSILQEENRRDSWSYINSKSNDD

With `COCCOC(=O)C1=C(N)OC2=C(C(=O)CCC2)C1c1cccnc1` (stereo not given), the percent of DMSO control GFP in [1] was 105% (inactive). Also, the GFP response vs DMSO was 105% (inactive) in assay [2] and 89.4% (inactive) in assay [4]. Further, the percent response of DMSO control in assay [3] is 100% (inactive). In [5], the GFP response, % of DMSO is 101% (inactive). In assay [6], this compound gave a double positive events of 59.9%. In addition, the vesicle binding response in assay [6] was 89.9% (inactive). Further, the inhibition (commonly the change of the read-out against control, counted positive when it falls) in [7] is -5.64% (inactive); in assay [11] it was 4.01% (inactive); in assay [15] it was -4% (inactive). For the same compound, the superoxide response (% of plate) in assay [8] was 99.2% (inactive). For the same compound, the aptamer binding inhibition in assay [9] was 2% (inactive). The response in assay [10] was -2.38% (inactive); in [12], 0.7% (inactive). Also, the binding (% of control) in [13] is 99.3% (inactive). Further, the efflux inhibition (fraction of control) in [14] was -0.1 (inactive). Further, the differentiation response in assay [16] is 7.09% (inactive).
In the case of `CC(C)Cc1ccc(C(C)C(=O)O)cc1` (stereo not given), the percent of DMSO control GFP in [1] is 105% (inactive). Besides, the values for the GFP response vs DMSO in assay [2] and in assay [4] were 104% (inactive) and 142% (inactive), respectively. Also, the percent response of DMSO control in [3] is 95.7% (inactive). Moreover, in [5], the GFP response, % of DMSO is 111% (inactive). The compound further had a double positive events in assay [6] of 59.8%. In assay [6], the vesicle binding response was 141% (inactive). For the same compound, the inhibition in [7] is 4.84% (inactive); in [11], -1.77% (inactive); in assay [15], 5% (inactive). Further, the superoxide response (% of plate) in assay [8] is 144% (inactive). In assay [9], the aptamer binding inhibition is 0% (inactive). The response is -11.9% (inactive) in assay [10] and 0.95% (inactive) in assay [12]. Further, the binding (% of control) in [13] was 107% (inactive). In addition, the efflux inhibition (fraction of control) in [14] was -0.17 (inactive). The differentiation response in assay [16] is -1.05% (inactive).
On to `COc1ccc(-c2coc3c(CN4CCOCC4)c(O)ccc3c2=O)cc1`, for which, in [1], the percent of DMSO control GFP is 105% (inactive). Moreover, the GFP response vs DMSO in assay [2] is 99.7% (inactive); in [4], 93.7% (inactive). Also, the percent response of DMSO control in [3] was 109% (inactive). Also, in assay [5], the GFP response, % of DMSO is 105% (inactive). The compound also registered a double positive events in [6] of 57.5%. Moreover, in assay [6], the vesicle binding response is 118% (inactive). Also, the inhibition was -5.11% (inactive) in [7], 55.9% (active) in assay [11] and -5% (inactive) in assay [15]. Moreover, the superoxide response (% of plate) in assay [8] is 103% (inactive). The aptamer binding inhibition in assay [9] was -6% (inactive). Also, the figures for the response in assay [10] and in [12] were -34.4% (inactive) and -2.03% (inactive), respectively. Also, the binding (% of control) in assay [13] was 103% (inactive). Also, the efflux inhibition (fraction of control) in [14] was 0.31 (inactive). Besides, in assay [16], the differentiation response was -3.11% (inactive).
Consider `COC(=O)c1ccccc1NC(=O)NCc1ccccc1`, for which, in assay [1], the percent of DMSO control GFP was 96.3% (inactive). Further, the GFP response vs DMSO is 131% (inactive) in assay [2] and 85.8% (inactive) in assay [4]. In assay [3], the percent response of DMSO control is 104% (inactive). Besides, in [5], the GFP response, % of DMSO is 87.3% (inactive). This compound gave a double positive events in [6] of 63%. In addition, the vesicle binding response in assay [6] was 165% (inactive). Besides, the inhibition was -0.33% (inactive) in assay [7], 0.05% (inactive) in assay [11] and 15% (inactive) in [15]. The superoxide response (% of plate) in [8] is 99% (inactive). The aptamer binding inhibition in assay [9] is 6% (inactive). For the same compound, the response in assay [10] was -13.3% (inactive); in assay [12], 1.35% (inactive). For the same compound, the binding (% of control) in assay [13] was 104% (inactive). For the same compound, the efflux inhibition (fraction of control) in [14] is -0.28 (inactive). Further, the differentiation response in [16] was 0% (inactive).
For `COc1cc(C(=O)NCCCCCC(=O)O)cc(OC)c1OC`, the percent of DMSO control GFP in [1] was 104% (inactive). Moreover, the values for the GFP response vs DMSO in assay [2] and in assay [4] were 105% (inactive) and 103% (inactive), respectively. The percent response of DMSO control in assay [3] was 102% (inactive). Moreover, in [5], the GFP response, % of DMSO is 108% (inactive). For the same compound, in [6], the double positive events was 65.5%. Further, in [6], the vesicle binding response is 199% (inactive). For the same compound, the inhibition is 5.61% (inactive) in assay [7], -5.4% (inactive) in assay [11] and 1% (inactive) in [15]. For the same compound, the superoxide response (% of plate) in [8] was 100% (inactive). Also, the aptamer binding inhibition in assay [9] was 2% (inactive). In addition, the response in assay [10] was 11.2% (inactive); in assay [12] it was 1.93% (inactive). In addition, in assay [13], the binding (% of control) was 101% (inactive). Moreover, the efflux inhibition (fraction of control) in assay [14] is -0.23 (inactive). The differentiation response in [16] is -19.2% (inactive).

Values taken from PubChem BioAssay.
